Laboratory results published in PubChem BioAssay (Tox21).
Inconclusive results are not listed. Activity calls are given as the source filed them. Unless noted, calls follow the shape of the dose curve; as a rule, active = well fitted curve in the direction sought with a large enough effect in the repeat runs; inconclusive = weak or mixed curves; inactive = no such curve, though single readings can be large; an effect the other way counts as inactive or inconclusive.

How the values were obtained:
[1] = qHTS assay to identify aromatase inhibitors - cell viability counter screen (AID 743084);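 also: cells stimulated with testosterone during compound exposure; nearly all actives have a fitted effect of over 55% in size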
[2] = biological target: Aryl hydrocarbon receptor (Homo sapiens) (UniProt P35869); test: qHTS assay to identify small molecule that activate the aryl hydrocarbon receptor (AhR) signaling pathway (AID 743085); also: nearly all actives have a fitted effect of over 15% in size; also: potency is read from the fitted curve at half-maximal effect;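 as to activation: HG2L7.5c1 human HepG2 liver cells with stably integrated DRE-driven firefly reporter; series mostly up to about 70 µM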
Sequence of Aryl hydrocarbon receptor (Homo sapiens) (P35869 whole entry, looked up): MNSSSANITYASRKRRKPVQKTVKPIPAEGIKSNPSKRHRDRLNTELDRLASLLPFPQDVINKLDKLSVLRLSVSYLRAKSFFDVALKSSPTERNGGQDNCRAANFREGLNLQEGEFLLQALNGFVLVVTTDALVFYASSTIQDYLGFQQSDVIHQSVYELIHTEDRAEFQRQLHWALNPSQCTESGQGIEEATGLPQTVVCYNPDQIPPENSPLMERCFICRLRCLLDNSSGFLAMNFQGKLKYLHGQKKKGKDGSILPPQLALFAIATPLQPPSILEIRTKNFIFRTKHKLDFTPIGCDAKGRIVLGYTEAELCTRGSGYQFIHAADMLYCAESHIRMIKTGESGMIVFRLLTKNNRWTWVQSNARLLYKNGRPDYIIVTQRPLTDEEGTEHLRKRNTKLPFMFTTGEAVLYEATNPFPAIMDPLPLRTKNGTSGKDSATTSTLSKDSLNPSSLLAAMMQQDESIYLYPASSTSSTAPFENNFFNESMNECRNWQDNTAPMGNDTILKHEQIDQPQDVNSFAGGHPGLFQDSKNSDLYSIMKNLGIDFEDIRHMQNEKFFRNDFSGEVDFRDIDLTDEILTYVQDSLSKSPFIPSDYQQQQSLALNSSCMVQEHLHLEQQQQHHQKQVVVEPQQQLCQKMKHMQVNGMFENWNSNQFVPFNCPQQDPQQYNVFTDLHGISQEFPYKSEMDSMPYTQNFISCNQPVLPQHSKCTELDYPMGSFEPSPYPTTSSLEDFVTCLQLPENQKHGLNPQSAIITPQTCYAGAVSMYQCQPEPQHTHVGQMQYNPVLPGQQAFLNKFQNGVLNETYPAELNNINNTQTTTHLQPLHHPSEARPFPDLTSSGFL
In short: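 Measured in HG2L7.5c1 cells: CellTiter-Fluor signal (30 min incubation, 37C) for viability, then luciferase luminescence (30 min, room temperature). Compound contact time was 24 h at 37C, following a 5 h pre-incubation.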

[3] = qHTS assay to identify small molecule that activate the aryl hydrocarbon receptor (AhR) signaling pathway - cell viability counter screen (AID 743086);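 also: HepG2 liver cells carrying the AhR DRE luciferase reporter; series mostly up to about 70 µM; nearly all actives have a fitted effect of over 45% in size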
In short: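 HepG2-AhR-luc (HG2L7.5c1) cells, 4000/well, were preincubated 5 h at 37C, exposed to compound in qHTS format for 24 hr at 37C, then given CellTiter-Fluor for 30 min; viability was read as fluorescence in the reporter wells.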

[4] = biological target: Peroxisome proliferator-activated receptor gamma (Homo sapiens) (UniProt P37231); test: qHTS assay to identify small molecule agonists of the peroxisome proliferator-activated receptor gamma (PPARg) signaling pathway (AID 743094; active = well fitted activation curve with a large enough effect in the signal ratio in the repeat runs, not every such curve was filed as active; the % refers to the signal ratio)
Sequence of Peroxisome proliferator-activated receptor gamma (Homo sapiens) (P37231 whole entry, looked up): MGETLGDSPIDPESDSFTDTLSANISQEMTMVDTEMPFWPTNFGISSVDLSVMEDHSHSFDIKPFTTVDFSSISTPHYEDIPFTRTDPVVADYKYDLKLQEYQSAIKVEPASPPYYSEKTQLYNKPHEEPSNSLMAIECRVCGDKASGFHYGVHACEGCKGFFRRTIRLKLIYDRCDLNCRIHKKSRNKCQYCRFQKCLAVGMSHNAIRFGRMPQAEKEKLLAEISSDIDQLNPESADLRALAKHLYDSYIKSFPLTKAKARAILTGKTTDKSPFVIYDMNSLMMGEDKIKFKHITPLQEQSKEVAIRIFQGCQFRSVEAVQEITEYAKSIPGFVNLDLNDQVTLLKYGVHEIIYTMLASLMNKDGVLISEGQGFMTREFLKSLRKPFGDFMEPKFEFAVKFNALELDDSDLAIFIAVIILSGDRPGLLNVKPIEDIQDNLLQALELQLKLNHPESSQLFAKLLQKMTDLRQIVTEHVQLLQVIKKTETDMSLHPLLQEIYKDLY
In short: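 Cell-based bla reporter, HEK293H background, PPARg-driven UAS. Pre-incubation 5 h, 37C, 5% CO2. Compound 17 h, 37C. Substrate 1 h RT; fluorescence.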

[5] = biological target: Peroxisome proliferator-activated receptor gamma (Homo sapiens) (UniProt P37231); test: qHTS assay to identify small molecule antagonists of the peroxisome proliferator-activated receptor gamma (PPARg) signaling pathway (AID 743191; calls by dose curve; also: series mostly up to about 63 µM; nearly all actives have a fitted effect of over 30% in size)
In short: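 GeneBLAzer PPARg UAS-bla HEK293H cells carrying a UAS-driven beta-lactamase reporter were plated at 3000 cells/well, preincubated 5 h at 37C, then given compound for 17 h at 37C; LiveBLAzer B/G FRET substrate was read after 1 h at room temperature.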

[6] = qHTS assay to identify small molecule antagonists of the peroxisome proliferator-activated receptor gamma (PPARg) signaling pathway - cell viability counter screen (AID 743194); also: nearly all actives have a fitted effect of over 55% in size
In short: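 PPARg-UAS-bla HEK293H cells were plated, rested 5 h at 37 C, then treated with compounds plus rosiglitazone (50 nM final) for 17 h at 37 C; viability was then read by CellTiter-Glo luminescence after 30 min at room temperature.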

[7] = qHTS assay for small molecule agonists of the antioxidant response element (ARE) signaling pathway (AID 743202; active = well fitted activation curve with a large enough effect in the signal ratio in the repeat runs, not every such curve was filed as active; the % refers to the signal ratio)
In short: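 Following a 16 h, 37 C exposure of reporter HepG2 cells (ARE-driven beta-lactamase, 2,000 cells/well) to compounds, FRET substrate was applied for 2 h at room temperature and fluorescence intensity recorded.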

[8] = qHTS assay for small molecule activators of the heat shock response signaling pathway - cell viability counter screen (AID 743209); also: nearly all actives have a fitted effect of over 50% in size
In short: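 Same-well multiplex: after 2.5 h room-temperature incubation with LiveBLAzer B/G substrate and fluorescence reading, CellTiter-Glo reagent was added to HSE-bla HeLa cells that had received compound for 5 h at 37 C; luminescence read after 30 min.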

[9] = qHTS assay for small molecule activators of the heat shock response signaling pathway (AID 743210; active = well fitted activation curve with a large enough effect in the signal ratio in the repeat runs, with a control signal flat, not every such curve was filed as active; the % refers to the signal ratio; also: series mostly up to about 63 µM)
In short: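 Heat shock element–beta-lactamase HeLa reporter cells; qHTS with compounds for 5 h at 37 C; detection by FRET substrate fluorescence after 2.5 h at RT.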

[10] = qHTS assay to identify small molecule agonists of the peroxisome proliferator-activated receptor delta (PPARd) signaling pathway - cell viability counter screen (AID 743211); also: nearly all actives have a fitted effect of over 55% in size
In short: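 Following 5 h plating at 37 C and 5% CO2, PPARd UAS-bla HEK293H cells took up test compounds for 17 h. Viability was quantified by luminescence 30 min after CellTiter-Glo addition at room temperature.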

[11] = biological target: Peroxisome proliferator-activated receptor delta (Homo sapiens) (UniProt Q03181); test: qHTS assay to identify small molecule agonists of the peroxisome proliferator-activated receptor delta (PPARd) signaling pathway (AID 743212; calls by dose curve)
Sequence of Peroxisome proliferator-activated receptor delta (Homo sapiens) (Q03181 whole entry, looked up): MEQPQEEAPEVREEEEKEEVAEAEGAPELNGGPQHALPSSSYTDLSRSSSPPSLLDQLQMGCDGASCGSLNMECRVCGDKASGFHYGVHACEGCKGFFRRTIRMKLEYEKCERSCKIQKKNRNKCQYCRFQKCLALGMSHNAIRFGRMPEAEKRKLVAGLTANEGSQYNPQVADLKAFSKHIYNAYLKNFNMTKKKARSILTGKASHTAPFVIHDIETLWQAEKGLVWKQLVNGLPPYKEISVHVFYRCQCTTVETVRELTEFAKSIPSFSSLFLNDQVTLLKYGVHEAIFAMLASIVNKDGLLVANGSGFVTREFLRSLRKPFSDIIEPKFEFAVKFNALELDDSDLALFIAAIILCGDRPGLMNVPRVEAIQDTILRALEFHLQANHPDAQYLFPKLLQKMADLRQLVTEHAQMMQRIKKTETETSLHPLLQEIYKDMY
In short: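 Beta-lactamase reporter read by fluorescence (LiveBLAzer B/G FRET, 2 h, room temperature). Test agents, in DMSO, incubated at 37 C with PPARd-bla HEK293H cells.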

[12] = qHTS assay to identify small molecule antagonists of the peroxisome proliferator-activated receptor delta (PPARd) signaling pathway - cell viability counter screen (AID 743213); also: nearly all actives have a fitted effect of over 50% in size
In short: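 PPARd-bla HEK293H cells (3000/well) got compound plus 300 nM L165041 agonist for 17 h at 37 C. Viability in the same wells came from CellTiter-Glo luminescence after 30 min at room temperature.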

[13] = biological target: Peroxisome proliferator-activated receptor delta (Homo sapiens) (UniProt Q03181); test: qHTS assay to identify small molecule antagonists of the peroxisome proliferator-activated receptor delta (PPARd) signaling pathway (AID 743215; active = well fitted inhibition curve with a large enough effect in the signal ratio in the repeat runs, not every such curve was filed as active; the % refers to the signal ratio;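 also: cells stimulated with agonist L165041 at 300 nM final during compound exposure; series mostly up to about 62 µM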)
In short: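 Fluorescence from cleaved LiveBLAzer B/G FRET substrate (2 h, room temperature) reports PPARd-driven beta-lactamase in HEK293H UAS-bla cells. Cells had been treated 17 h at 37 C with compound plus 300 nM final L165041.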

[14] = qHTS assay to identify small molecule agonists of the farnesoid-X-receptor (FXR) signaling pathway - cell viability counter screen (AID 743218); also: nearly all actives have a fitted effect of over 45% in size
In short: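 Readout: CellTiter-Glo luminescence, 30 min RT, multiplexed after the FXR-bla FRET reading. HEK 293T FXR-UAS-bla cells received compound 5 h post-plating and were incubated 16 h at 37 C.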

[15] = qHTS assay to identify small molecule antagonists of the farnesoid-X-receptor (FXR) signaling pathway - cell viability counter screen (AID 743221; active = well fitted cell-killing curve with a large enough effect in the repeat runs, not every such curve was filed as active; also: nearly all actives have a fitted effect of over 50% in size)
In short: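 Compound effects on cell number were measured as CellTiter-Glo luminescence in HEK 293T cells expressing FXR-UAS-bla, after 16 h at 37 C with 50 uM CDCA (final).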

[16] = biological target: Vitamin D3 receptor (Homo sapiens) (UniProt P11473); test: qHTS assay to identify small molecule agonists of the vitamin D receptor (VDR) signaling pathway (AID 743222; calls by dose curve)
Sequence of Vitamin D3 receptor (Homo sapiens) (P11473 whole entry, looked up): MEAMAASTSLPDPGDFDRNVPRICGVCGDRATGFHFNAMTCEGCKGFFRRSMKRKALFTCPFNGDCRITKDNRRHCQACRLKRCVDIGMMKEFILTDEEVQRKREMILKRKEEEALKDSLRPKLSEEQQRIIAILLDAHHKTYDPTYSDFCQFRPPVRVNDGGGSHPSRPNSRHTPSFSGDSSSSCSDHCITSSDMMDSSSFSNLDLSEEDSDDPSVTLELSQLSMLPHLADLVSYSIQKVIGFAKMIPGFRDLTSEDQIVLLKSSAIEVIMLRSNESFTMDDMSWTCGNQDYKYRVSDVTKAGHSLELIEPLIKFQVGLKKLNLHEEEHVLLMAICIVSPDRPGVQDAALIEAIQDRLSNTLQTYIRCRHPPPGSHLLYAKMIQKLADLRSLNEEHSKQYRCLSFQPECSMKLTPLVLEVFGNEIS
In short: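 Following 4 h attachment at 37C, VDR-bla cells (2,000 per well) received DMSO-dissolved compounds or controls. After 16 h incubation, LiveBLAzer B/G FRET substrate was added and fluorescence read 2 h later at room temperature.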

[17] = biological target: Vitamin D3 receptor (Homo sapiens) (UniProt P11473); test: qHTS assay to identify small molecule antagonists of the vitamin D receptor (VDR) signaling pathway (AID 743223; active = well fitted inhibition curve with a large enough effect in the signal ratio in the repeat runs, not every such curve was filed as active; the % refers to the signal ratio)
In short: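 Beta-lactamase activity in VDR-bla cells is measured by FRET substrate fluorescence (2 h, room temperature) after cells spend 16 h at 37C with test compound and 3 nM final 1alpha,25-dihydroxyvitamin D3.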

[18] = qHTS assay for small molecule agonists of the antioxidant response element (ARE) signaling pathway - cell viability counter screen (AID 743203; calls by dose curve; also: nearly all actives have a fitted effect of over 55% in size)
In short: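 Measured in the same wells as the beta-lactamase ARE reporter, this read-out is CellTiter-Glo luminescence from HepG2 ARE-bla cells given compounds for 16 hrs.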

[19] = biological target: Bile acid receptor (Homo sapiens) (UniProt Q96RI1); test: qHTS assay to identify small molecule agonists of the farnesoid-X-receptor (FXR) signaling pathway (AID 743220; active = well fitted activation curve with a large enough effect in the signal ratio in the repeat runs, not every such curve was filed as active; the % refers to the signal ratio)
Sequence of Bile acid receptor (Homo sapiens) (Q96RI1 whole entry, looked up): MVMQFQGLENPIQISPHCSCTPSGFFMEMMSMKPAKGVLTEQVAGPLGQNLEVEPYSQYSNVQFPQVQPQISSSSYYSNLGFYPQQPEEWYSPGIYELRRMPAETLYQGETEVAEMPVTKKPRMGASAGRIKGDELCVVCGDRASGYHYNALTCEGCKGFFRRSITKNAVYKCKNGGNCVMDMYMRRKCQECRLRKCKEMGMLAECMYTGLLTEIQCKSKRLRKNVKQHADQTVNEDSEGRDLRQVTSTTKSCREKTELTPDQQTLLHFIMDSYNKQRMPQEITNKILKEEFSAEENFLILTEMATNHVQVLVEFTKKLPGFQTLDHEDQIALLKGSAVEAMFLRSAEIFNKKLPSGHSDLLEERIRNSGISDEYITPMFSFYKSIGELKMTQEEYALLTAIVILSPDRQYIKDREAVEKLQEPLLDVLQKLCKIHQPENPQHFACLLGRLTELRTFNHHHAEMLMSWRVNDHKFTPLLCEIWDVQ
In short: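 FXR-UAS-bla HEK 293T cells carrying a UAS-driven beta-lactamase reporter were plated for 5 h at 37C/5% CO2, then exposed to DMSO-dissolved Tox21 10K compounds for 16 h at 37C. A LiveBLAzer B/G FRET substrate was loaded for 2 h at room temperature before fluorescence reading.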

[20] = biological target: Bile acid receptor (Homo sapiens) (UniProt Q96RI1); test: qHTS assay to identify small molecule antagonists of the farnesoid-X-receptor (FXR) signaling pathway (AID 743217; active = well fitted inhibition curve with a large enough effect in the signal ratio in the repeat runs, not every such curve was filed as active; the % refers to the signal ratio)
In short: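 FRET fluorescence after 2 h room-temperature LiveBLAzer loading gives the readout. Prior step: FXR-bla HEK 293T cells, seeded and incubated 5 h, received test compounds plus 50 uM final CDCA for 16 h at 37 °C.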

Measured: Potency

C=CC[N+]1([C@H]2C[C@H]3[C@@H]4CC[C@H]5C[C@H](OC(C)=O)[C@@H](N6CCCCC6)C[C@]5(C)[C@H]4CC[C@]3(C)[C@H]2OC(=O)CC)CCCCC1
not listed: [18] | [19] | [20]
inactive: all other assays above

CN(C(=O)CCCOc1ccc2[nH]c(=O)ccc2c1)C1CCCCC1
not listed: [5] | [11] | [13] | [17] | [20]
inactive: all other assays above

CCCCOc1ccc(CC(=O)NO)cc1
inactive: [1] | [2] | [3] | [4] | [5] | [6] | [18] | [8] | [9] | [13] | [17]

C[Si](C)O[Si](C)(C)O[Si](C)(C)O[Si](C)C
not listed: [6] | [9] | [11] | [13] | [14] | [19] | [20]
inactive: all other assays above

N#Cc1cc2ccccc2c2ccccc12
active: [2] 61.4 µM
not listed: [7] | [10] | [15]
inactive: all other assays above

CCN(CC)C(C)CN1c2ccccc2Sc2ccccc21 (stereo not given)
not listed: [7] | [11] | [19] | [20]
inactive: all other assays above

CN(C)CC[C@@H](c1ccc(Br)cc1)c1ccccn1
not listed: [6] | [7] | [10] | [15] | [16] | [17] | [20]
inactive: all other assays above

Cn1c(NCCN(CCO)CCCc2ccc([N+](=O)[O-])cc2)cc(=O)n(C)c1=O
not listed: [5] | [9] | [12] | [13] | [16] | [19] | [20]
inactive: all other assays above

C=Cc1c(C)c2cc3[nH]c(cc4nc(cc5nc(cc1[nH]2)C(C)=C5CCC(=O)O)C(CCC(=O)O)=C4C)c(C)c3C=C
not listed: [7] | [9] | [10] | [13] | [17] | [19] | [20]
inactive: all other assays above

CCCCCCOC(=O)CCC
not listed: [5] | [17] | [20]
inactive: all other assays above

CCCCC(CC)(CO)CO
not listed: [4] | [11]
inactive: all other assays above

CC(=O)OC/C=C/c1ccccc1
not listed: [4] | [14]
inactive: all other assays above

CCOC(=O)CC(=O)c1cc(F)c(Cl)nc1Cl
not listed: [4] | [11] | [14] | [16] | [17] | [20]
inactive: all other assays above

CN(c1nccc(=O)[nH]1)C1CCN(c2nc3ccccc3n2Cc2ccc(F)cc2)CC1
inactive: [1] | [2] | [3] | [4] | [6] | [18] | [8] | [9] | [14] | [15] | [16]

CC(=O)CC(=O)c1ccccc1
not listed: [4] | [14] | [19] | [20]
inactive: all other assays above

CCCCc1cc2ccccc2c(OCCN(C)C)n1
not listed: [4] | [10] | [11] | [20]
inactive: all other assays above

Cn1c(N)nc2nc[nH]c2c1=O
not listed: [4] | [9] | [20]
inactive: all other assays above

CC(=O)[C@@]1(O)CC[C@H]2[C@@H]3C[C@H](C)C4=CC(=O)CC[C@]4(C)[C@H]3CC[C@@]21C
not listed: [5] | [7] | [13] | [17] | [19] | [20]
inactive: all other assays above

Cc1ccc2c(ccc3ccccc32)c1
not listed: [5] | [6] | [15] | [20]
inactive: all other assays above

CN1CCC[C@@H]1c1cccnc1
not listed: [4] | [9] | [11] | [13] | [14] | [19] | [20]
inactive: all other assays above

CCN1CCC[C@H]1CNC(=O)c1c(OC)ccc(Br)c1OC
not listed: [4] | [11] | [15] | [17] | [20]
inactive: all other assays above

N[C@H]1C(O)O[C@H](CO)[C@H](O)[C@@H]1O (stereo not given in full)
not listed: [4] | [19] | [20]
inactive: all other assays above

CCCCCCCCCO
not listed: [5] | [7] | [11] | [13] | [14]
inactive: all other assays above

OC(CCN1CCCCC1)(c1ccccc1)C1CCCCC1 (stereo not given)
not listed: [5] | [6] | [11] | [12] | [16] | [17] | [19] | [20]
inactive: all other assays above

Cl/C(=C\n1cncn1)c1ccc(Cl)cc1Cl
not listed: [5] | [7] | [13] | [16] | [17] | [19] | [20]
inactive: all other assays above
